The full ranking holds about 18,000 sequences; the median of “log2 normalized intensity” is about 0.36, and the highest 2% start at about 7.3. Many of the other results were omitted from the sample, so the highest values are more common in it than they were.

For the assay, the target named is T1, HNF4alpha8 (COS-7 nuclear extract) (Homo sapiens, UniProt P41235-5 1-452).
T1 sequence: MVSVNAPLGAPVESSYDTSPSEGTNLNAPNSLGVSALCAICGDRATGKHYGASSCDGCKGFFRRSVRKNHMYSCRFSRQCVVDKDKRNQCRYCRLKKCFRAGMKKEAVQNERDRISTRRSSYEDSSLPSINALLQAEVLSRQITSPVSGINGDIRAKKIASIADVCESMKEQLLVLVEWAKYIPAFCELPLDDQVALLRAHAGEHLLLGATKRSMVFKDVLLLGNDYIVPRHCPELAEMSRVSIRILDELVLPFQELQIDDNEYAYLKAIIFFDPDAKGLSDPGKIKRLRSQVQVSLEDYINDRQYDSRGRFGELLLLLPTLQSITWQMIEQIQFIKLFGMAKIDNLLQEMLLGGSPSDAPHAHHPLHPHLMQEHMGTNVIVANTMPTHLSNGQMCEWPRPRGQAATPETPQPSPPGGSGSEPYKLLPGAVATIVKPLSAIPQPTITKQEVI
The assay can be described thus: protein-binding microarray; COS-7 nuclear extract on double-stranded Agilent 4x180k PBM; binding buffer, salt, pH and temperature not given in the material; high values mean tight binding. Conditions: chain copies: 2; label: 3' end of strand 1 on the slide; dsDNA, one strand shown. In a few lines: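 Nuclear extracts of COS-7 cells transiently transfected with a human HNF4α isoform were applied to a custom Agilent SurePrint G3 4x180k array bearing ~44,000 double-stranded ~60-nt test sequences, each in quadruplicate. The bound protein was imaged on an Agilent G2565CA scanner at 2-µm resolution. Binding signal is the normalized, background-corrected gProcessedSignal from Agilent software.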
With “AAAGTCCATATTCTTTGTTTGGATGCCAAAGCCTAGGGAGATTAGAGTATCGGTCGA”, the binding signal is 2.25 log2 normalized intensity.

For the sequence “CACTGTCTCAGGGTCCACATTCCAGGAATAGCCTAGGGAGATTAGAGTATCGGTCGA”, the binding signal stood at 2.44 log2 normalized intensity.

Take “TATCTTCTTTCAGTGTTGACCTTTGAACATGCCTAGGGAGATTAGAGTATCGGTCGA”: the binding signal was 9.23 log2 normalized intensity.

“CTAAGCAGCGAAGCTGTGTCAGGCATTGTAGCCTAGGGAGATTAGAGTATCGGTCGA”: the binding signal is -0.633 log2 normalized intensity.

As to “TCCTCAGGGAATTTCTAGGTTTGATCTTTGGCCTAGGGAGATTAGAGTATCGGTCGA”, the binding signal came out at 3.49 log2 normalized intensity.

Take “CTTGGCTGTGCTGCCCTTTGCCCTTTGGGAGCCTAGGGAGATTAGAGTATCGGTCGA”: the binding signal was found to be 7.91 log2 normalized intensity.

On to “GGTGAAGGGGTCACCTCGCTCCCCTCCTGTGCCTAGGGAGATTAGAGTATCGGTCGA”, for which the binding signal stood at 1.02 log2 normalized intensity.

Consider “CAGGGAGCCCTTATATCCACATGGGTCCAAGCCTAGGGAGATTAGAGTATCGGTCGA”, for which the binding signal came to 3.03 log2 normalized intensity.

For “GCCTCTTTATCTCCTCCCCTTGAGACTTTAGCCTAGGGAGATTAGAGTATCGGTCGA”, the binding signal is 2.97 log2 normalized intensity.

With “CTATCTCAGATAGCTTTAGCCGGACTTTGTGCCTAGGGAGATTAGAGTATCGGTCGA”, the binding signal was 5.85 log2 normalized intensity.

On to “GCCTGCCCTTCGCTCCCCGACCTCCTGCTGGCCTAGGGAGATTAGAGTATCGGTCGA”, for which the binding signal was determined as 2.62 log2 normalized intensity.

For the sequence “AGGGATTGTTTAGGTACAAAGTCCATTGGAGCCTAGGGAGATTAGAGTATCGGTCGA”, the binding signal came out at 8.46 log2 normalized intensity.

On to “TCTGCAAGGCAACTGACCTTTGGATCTGGGGCCTAGGGAGATTAGAGTATCGGTCGA”, for which the binding signal amounted to 8.01 log2 normalized intensity.

Consider “CTTTGACCTCAGAGAGCCGGAAACTCCACCGCCTAGGGAGATTAGAGTATCGGTCGA”, for which the binding signal was -0.861 log2 normalized intensity.

With “GTCAAAAGGTGTATGTGGACTTTCAACTGCGCCTAGGGAGATTAGAGTATCGGTCGA”, the binding signal came out at 6.13 log2 normalized intensity.

Consider “TCCATCATTTTTCTCTCTTGGACTCTTGGAGCCTAGGGAGATTAGAGTATCGGTCGA”, for which the binding signal worked out at 4.92 log2 normalized intensity.

As for “CCTTGATGTGTATTTGTAGCTTCAAACCAGGCCTAGGGAGATTAGAGTATCGGTCGA”, the binding signal was found to be 1.52 log2 normalized intensity.

Take “CACAGAGCAAAGGTCATGCATAGAAGTATGGCCTAGGGAGATTAGAGTATCGGTCGA”: the binding signal was determined as 4.43 log2 normalized intensity.

Consider “AAAAACACCTGGTTCCTTGCAAGATAAGGGGCCTAGGGAGATTAGAGTATCGGTCGA”, for which the binding signal is -0.239 log2 normalized intensity.

For “TGAGCACATTCTTCAATATCAGTGGCACTCGCCTAGGGAGATTAGAGTATCGGTCGA”, the binding signal was found to be 0.295 log2 normalized intensity.

As for “CCGTTAGCCAATATTTGCAAGGCTGTTGGCGCCTAGGGAGATTAGAGTATCGGTCGA”, the binding signal is -0.823 log2 normalized intensity.

With “GTATGTTCTTAAGATAAGGACTGTTGGACCGCCTAGGGAGATTAGAGTATCGGTCGA”, the binding signal was found to be 4.24 log2 normalized intensity.

On to “AAGCTATTCACTTTTTGGCCTTTGGCTGTTGCCTAGGGAGATTAGAGTATCGGTCGA”, for which the binding signal amounted to 3.01 log2 normalized intensity.

Consider “ATTCCCTCCAGCAGGGGATGCCCTTTGACCGCCTAGGGAGATTAGAGTATCGGTCGA”, for which the binding signal is 9.35 log2 normalized intensity.

For the sequence “TGTTCTTTACTTCCTTTTGTTCCTGCTCTAGCCTAGGGAGATTAGAGTATCGGTCGA”, the binding signal was 1.67 log2 normalized intensity.

“TAGGCATGCAAACTTTGTTTAATGATTGCAGCCTAGGGAGATTAGAGTATCGGTCGA”: the binding signal is 0.0707 log2 normalized intensity.

“GGGCCCTGACCTCAAGTGACCTTTGACCTCGCCTAGGGAGATTAGAGTATCGGTCGA”: the binding signal amounted to 12 log2 normalized intensity.

Consider “GACATCTGGAAATGTTTGTAGGGACTTTGAGCCTAGGGAGATTAGAGTATCGGTCGA”, for which the binding signal was found to be 5.1 log2 normalized intensity.

Regarding “ATGACCTTTGACTGAGATGGGAGCAGTGCTGCCTAGGGAGATTAGAGTATCGGTCGA”, the binding signal turned out to be 3.52 log2 normalized intensity.

With “GTCCCTGGCCCCGGGGCGGGGGCGGGCTGGGCCTAGGGAGATTAGAGTATCGGTCGA”, the binding signal stood at -0.21 log2 normalized intensity.

Take “CAAGTTGCAGGGATGGACTTTAATCTCCAAGCCTAGGGAGATTAGAGTATCGGTCGA”: the binding signal is 5.83 log2 normalized intensity.

Consider “GGGTATGAATTTAACCTTTGCTCTCTGAAAGCCTAGGGAGATTAGAGTATCGGTCGA”, for which the binding signal is 6.63 log2 normalized intensity.

In the case of “TGAATGATCAAAGGTTGGTTTTTGGAGACAGCCTAGGGAGATTAGAGTATCGGTCGA”, the binding signal amounted to 3.36 log2 normalized intensity.

Turning to “AACCCCTTTTCAATTCCTTATCTCGTTCTGGCCTAGGGAGATTAGAGTATCGGTCGA”, the binding signal turned out to be 0.721 log2 normalized intensity.

Consider “TGTTTTTTGCCCTTTGTACCCACACACACCGCCTAGGGAGATTAGAGTATCGGTCGA”, for which the binding signal came out at 7.36 log2 normalized intensity.

Consider “TTATATCAGAGGAATGTCTGACCAACCTGTGCCTAGGGAGATTAGAGTATCGGTCGA”, for which the binding signal amounted to 0.807 log2 normalized intensity.

Regarding “GGTTGGCACGCTTAGGGAACAAAGGTCAGTGCCTAGGGAGATTAGAGTATCGGTCGA”, the binding signal stood at 7.22 log2 normalized intensity.

As for “GAAACATCCACATGTGGGTCCAAAGAACATGCCTAGGGAGATTAGAGTATCGGTCGA”, the binding signal came out at 3.82 log2 normalized intensity.

For the sequence “GACCTTTGAACACCACAAGTTTGAACTGCAGCCTAGGGAGATTAGAGTATCGGTCGA”, the binding signal is 5.65 log2 normalized intensity.

For the sequence “CAGTCACAGCAGTGGACTTTGACCTTGGCAGCCTAGGGAGATTAGAGTATCGGTCGA”, the binding signal stood at 9.69 log2 normalized intensity.

Regarding “GAGGTGGGCCCAGGGTTCTCTGTGACCTTTGCCTAGGGAGATTAGAGTATCGGTCGA”, the binding signal was found to be 7.62 log2 normalized intensity.

Consider “AACATGTAAATATGACCTTTGCTTTTCAAGGCCTAGGGAGATTAGAGTATCGGTCGA”, for which the binding signal amounted to 5.13 log2 normalized intensity.

In the case of “TTACTGGGGCCCATTGTATGAGGGTGAAGTGCCTAGGGAGATTAGAGTATCGGTCGA”, the binding signal came out at 0.972 log2 normalized intensity.

Source of the values: publication PMC10726135, “HNF4α isoforms regulate the circadian balance between carbohydrate and lipid metabolism in the liver”.
